Several values for one entry are separate records, joined by “and”; a condition that tells them apart may be missing. Equal entries are not always repeated. Activity calls are given as the source filed them.
How the values were obtained:
[1] = A549 cell viability effects, profiling panel, calcein-AM fluorescence, 48 h, basal (AID 1162); conditions: higher = more signal
[2] = adipocyte viability effects, profiling panel, cell-based, 3T3-L1 adipocytes, calcein-AM fluorescence, 48 h, basal (AID 1163); conditions: 3T3-L1 adipocytes viability, higher = more signal
[3] = HepG2 cell viability effects, profiling panel, calcein-AM fluorescence, 48 h, basal (AID 1164); conditions: higher = more signal
[4] = MM1S cell viability effects, profiling panel, calcein-AM fluorescence, 48 h, basal (AID 1165); conditions: higher = more signal;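 note: viability of MM1S multiple myeloma cells under basal unstimulated conditions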
[5] = basal RPMI8226 viability, no added stimulus, profiling panel, cell-based, calcein-AM fluorescence, 48 h, PK04 Diversity Set (AID 1166); conditions: RPMI8226 myeloma viability, higher = more signal;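 note: cells grown under basal conditions without added stimulus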
[6] = basal HepG2 mitochondrial membrane potential changes, profiling panel, cell-based, JC-1 fluorescence, 24 h, 100 nL compound (AID 1167); conditions: higher = more signal
[7] = basal 3T3-L1 adipocyte mitochondrial potential changes, profiling panel, cell-based, JC-1 fluorescence, 3T3-L1 adipocytes, 24 h, 100 nL compound (AID 1168); conditions: JC-1 mitochondrial fluorescence, higher = more signal, called active from +8 up or from −8 down
[8] = basal RPMI8226 mitochondrial membrane potential changes, profiling panel, cell-based, JC-1 fluorescence, 24 h, 100 nL compound (AID 1169); conditions: RPMI8226 myeloma, JC-1 mitochondrial potential fluorescence, higher = more signal
[9] = basal MM1S mitochondrial membrane potential changes, profiling panel, cell-based, JC-1 fluorescence, 24 h, 100 nL compound (AID 1170); conditions: higher = more signal
[10] = A549 lung cancer cell viability effects, profiling panel, resazurin fluorescence, 24 h, PK04 Diversity Set (AID 1171); conditions: higher = more signal, called active from +8 up or from −8 down
Note: test concentration not given here.

Structure (SMILES)	z-score [1]	z-score [2]	z-score [3]	z-score [4]	z-score [5]	z-score [6]	z-score [7]	z-score [8]	z-score [9]	z-score [10]
COC(=O)[C@@]1(Cc2ccc(OC)cc2)[C@H]2c3cc(C(=O)N(C)C)n(Cc4ccc(O)c(OC)c4)c3C[C@H]2CN1C(=O)c1ccccc1	-0.352 and 0.46	0.865 and 0.215	-0.0117 and 0.763	0.0138 and -1.26	-0.475 and -2.77	2.46 and 2.03	-0.0971 (inactive) and 0.395 (inactive)	0.178 and -0.792	-0.74 and -1.95	1.06 (inactive) and -1.21 (inactive)
COC(=O)C1=C(C)N(Cc2ccccc2)C2=C3C(=O)CCC[C@@H]3[C@@](O)(C(=O)OC)C(=O)N2[C@@H]1c1ccccc1	0.941 and 0.383	0.662 and -0.219	0.408 and -0.0984	-2.99	0.28 and -2.5	1.07 and -0.0794	-0.512 (inactive) and 0.739 (inactive)	0.0423 and -0.467	1.36 and -0.505	0.477 (inactive) and 0.238 (inactive)
C=CCN(CCCCC)C(=O)C(c1cccs1)N(C(=O)/C=C\C(=O)O)c1ccc(CCO)cc1 (stereo not given)	1.11 and 0.437	-4.27 and -0.651	0.877 and 1.59	1.78 and 1.21	-0.174 and 0.104	-0.087 and 0.966	-0.177 (inactive) and 0.506 (inactive)	1.26 and -0.556	-0.138 and -0.377	-0.235 (inactive) and -0.813 (inactive)
CCOC(=O)c1ccc(NC(=O)O[C@H]2[C@H](OC(=O)Nc3ccccc3)[C@@H](OC(=O)Nc3ccccc3)[C@@H](OC)O[C@@H]2CO)cc1	-1 and -2.09	1.79 and 1.14	-1.92 and -2.54	-1.83 and -2.21	-1.56 and -2.49	-1.05 and -0.323	2.13 (inactive) and 0.661 (inactive)	-0.464 and -0.37	-0.447 and -0.575	-3.35 (inactive) and -3.84 (inactive)
COC(=O)C1=C(C)N(Cc2ccccc2)C2=C3C(=O)N(c4ccccc4)C(=O)[C@@H]3[C@@](O)(C(=O)OC)C(=O)N2[C@@H]1c1ccccc1	1.52 and 2.18	0.0671 and 1.01	0.286 and -0.126	-0.532 and 0.354	0.585 and 1.26	0.889 and 1.68	0.143 (inactive) and 1.26 (inactive)	-0.87 and -0.111	0.702 and 0.136	0.497 (inactive) and 0.767 (inactive)
COC(=O)C1=C(C)N(Cc2ccccc2)[C@]23O[C@](C(=O)OC)(C(=O)N2[C@@H]1c1ccccc1)[C@H]1C(=O)N(c2ccccc2)C(=O)[C@H]13	0.0342 and 1.13	0.513 and 1.12	-0.254 and -0.339	0.149 and 0.0697	-0.483 and 0.292	0.369 and 0.573	0.658 (inactive) and 0.885 (inactive)	-0.749 and -0.197	0.702 and 0.235	0.376 (inactive) and -0.0028 (inactive)
CO[C@@H]1C=CCC(=O)N2CCC[C@H]2C(=O)OC[C@H](C)C(=O)OC[C@H]1C	0.616	0.345	1.33	0.383	-0.87	0.872	0.673 (inactive)	-0.0289	0.331	0.87 (inactive)
C=CC[C@@H](O)c1ccc(OCCO)cc1	0.589 and 0.923	-0.0396 and 0.764	1.22 and 0.876	1.17 and 1.23	0.834 and -1.19	1.28 and 1.15	-0.53 (inactive) and 0.676 (inactive)	0.871 and 0.81	0.00142 and 1.08	-0.707 (inactive) and -0.779 (inactive)
C=CCN(Cc1ccccc1)C(=O)C1N(CCCCCCO)C(=O)C2C(C(=O)O)C3C=CC21O3 (stereo not given)	-0.217 and 0.516	0.231 and 0.375	-0.642 and -0.438	-0.184 and -0.0762	0.462 and 1.64	-0.678 and -0.391	0.201 (inactive) and 0.867 (inactive)	-0.0429 and 0.0701	-0.252 and -0.0839	-0.0083 (inactive) and 0.239 (inactive)
COC(=O)[C@@]1(Cc2ccc(F)cc2)[C@H]2c3cc(C(=O)N4CCCC4)n(Cc4c(CO)[nH]cc(C)c4=O)c3C[C@H]2CN1C(=O)c1ccccc1	-1.51 and -0.994	0.284 and -0.41	-0.272 and -0.426	-1.2 and -0.26	-1.34 and -0.473	1.07 and 0.498	-0.217 (inactive) and -1.18 (inactive)	-0.409 and 0.893	0.1 and 0.277	-0.133 (inactive) and 2.11 (inactive)
O=C1NC(=O)C2C1C=CC(C(O)c1ccc([N+](=O)[O-])cc1)N2Nc1ccc(Cl)cc1Cl (stereo not given)	0.953 and 1.59	0.0938 and 0.263	0.949 and 1.79	-0.251 and 0.596	-0.194 and 0.932	-0.115 and -0.654	-0.833 (inactive) and -0.57 (inactive)	-0.314 and -0.905	0.319 and 2.28	0.303 (inactive) and 0.766 (inactive)
C=CCN(CCCC)C(=O)C(c1cccs1)N(C(=O)/C=C\C(=O)O)c1c(Cl)cccc1CO (stereo not given)	-0.163 and -0.667	0.441 and 0.526	-0.934 and -0.809	1.43 and 1.51	-0.097 and -0.435	-0.25 and -0.417	-0.96 (inactive) and 0.0799 (inactive)	0.819 and 1.04	-0.153 and -0.712	-0.352 (inactive) and 0.397 (inactive)

Source: PubChem BioAssay
